Laboratory results published in the supplement of paper PMC11732987, “Enantioselective OTUD7B fragment discovery through chemoproteomics screening and high-throughput optimisation” (Communications Chemistry, 2025).

Key:
Test in all cases: log2 ratio of Biotin-Ahx-Ub-VS probe labelling (fragment/DMSO); higher = less target engagement (more negative = stronger competition), active = hit call of the paper (q ≤ 0.05, log2 ratio ≤ -1)
Details in all cases: compound concentration: 200 uM; treatment time: 3 h
[1] = molecular target: T1, ALG13 (UniProt Q9NP73)
T1 sequence (whole entry): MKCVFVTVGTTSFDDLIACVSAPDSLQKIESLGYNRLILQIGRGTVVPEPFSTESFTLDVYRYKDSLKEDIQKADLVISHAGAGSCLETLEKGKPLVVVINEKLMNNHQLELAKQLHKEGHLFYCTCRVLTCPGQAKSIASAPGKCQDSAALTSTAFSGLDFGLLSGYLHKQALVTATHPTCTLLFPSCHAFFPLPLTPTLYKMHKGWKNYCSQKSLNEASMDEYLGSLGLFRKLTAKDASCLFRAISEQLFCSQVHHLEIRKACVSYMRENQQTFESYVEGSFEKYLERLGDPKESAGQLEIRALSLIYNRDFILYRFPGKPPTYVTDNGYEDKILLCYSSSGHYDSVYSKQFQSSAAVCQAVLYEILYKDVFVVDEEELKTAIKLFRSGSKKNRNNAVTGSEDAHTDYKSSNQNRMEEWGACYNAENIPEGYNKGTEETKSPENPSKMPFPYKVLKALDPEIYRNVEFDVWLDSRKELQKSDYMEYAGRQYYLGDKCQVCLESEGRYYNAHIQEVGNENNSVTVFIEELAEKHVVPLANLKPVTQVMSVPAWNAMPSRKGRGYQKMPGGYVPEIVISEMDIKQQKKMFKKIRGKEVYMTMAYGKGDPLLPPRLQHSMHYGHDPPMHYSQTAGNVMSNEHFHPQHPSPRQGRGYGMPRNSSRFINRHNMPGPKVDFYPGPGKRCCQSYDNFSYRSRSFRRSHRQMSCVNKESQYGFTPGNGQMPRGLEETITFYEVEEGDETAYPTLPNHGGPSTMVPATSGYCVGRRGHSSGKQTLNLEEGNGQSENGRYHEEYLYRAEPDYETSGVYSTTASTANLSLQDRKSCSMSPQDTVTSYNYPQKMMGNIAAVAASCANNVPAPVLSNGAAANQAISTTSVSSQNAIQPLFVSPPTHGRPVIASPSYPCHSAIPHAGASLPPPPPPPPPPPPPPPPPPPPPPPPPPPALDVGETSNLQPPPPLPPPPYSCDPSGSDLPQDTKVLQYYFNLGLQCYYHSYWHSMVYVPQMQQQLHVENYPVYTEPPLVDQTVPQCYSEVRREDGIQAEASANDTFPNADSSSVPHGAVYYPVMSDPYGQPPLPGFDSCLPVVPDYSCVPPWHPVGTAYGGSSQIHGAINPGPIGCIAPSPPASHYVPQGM
Summary of the method: (§1)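 Average log2 ratios of fragment over vehicle were obtained by unpaired t-test from global-median-normalised Spectronaut label-free quantities. Proteins with ≥2 unique peptides were included. HEK293T lysate (495 µg per sample) was treated in triplicate with fragment at 200 µM or vehicle for 3 h, then with Biotin-Ahx-Ub-VS at 0.5 µM final for 1 h, and labelled DUBs were NeutrAvidin-enriched and run by diaPASEF LC-MS/MS.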

[2] = molecular target: ATXN3 (UniProt P54252)
ATXN3, sequence (P54252 whole entry): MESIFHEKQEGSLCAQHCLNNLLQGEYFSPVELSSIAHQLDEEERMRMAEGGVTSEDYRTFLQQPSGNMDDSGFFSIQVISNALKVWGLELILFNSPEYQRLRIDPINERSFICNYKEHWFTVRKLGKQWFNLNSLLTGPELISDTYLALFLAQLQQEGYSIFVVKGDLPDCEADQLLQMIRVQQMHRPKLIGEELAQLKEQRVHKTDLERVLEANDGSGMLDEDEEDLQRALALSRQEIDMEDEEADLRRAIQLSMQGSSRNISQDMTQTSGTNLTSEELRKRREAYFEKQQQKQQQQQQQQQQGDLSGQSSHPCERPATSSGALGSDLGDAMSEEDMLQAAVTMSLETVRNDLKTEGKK
Summary of the method: as §1

[3] = molecular target: T2, BAP1 (UniProt Q92560)
T2 sequence (whole entry): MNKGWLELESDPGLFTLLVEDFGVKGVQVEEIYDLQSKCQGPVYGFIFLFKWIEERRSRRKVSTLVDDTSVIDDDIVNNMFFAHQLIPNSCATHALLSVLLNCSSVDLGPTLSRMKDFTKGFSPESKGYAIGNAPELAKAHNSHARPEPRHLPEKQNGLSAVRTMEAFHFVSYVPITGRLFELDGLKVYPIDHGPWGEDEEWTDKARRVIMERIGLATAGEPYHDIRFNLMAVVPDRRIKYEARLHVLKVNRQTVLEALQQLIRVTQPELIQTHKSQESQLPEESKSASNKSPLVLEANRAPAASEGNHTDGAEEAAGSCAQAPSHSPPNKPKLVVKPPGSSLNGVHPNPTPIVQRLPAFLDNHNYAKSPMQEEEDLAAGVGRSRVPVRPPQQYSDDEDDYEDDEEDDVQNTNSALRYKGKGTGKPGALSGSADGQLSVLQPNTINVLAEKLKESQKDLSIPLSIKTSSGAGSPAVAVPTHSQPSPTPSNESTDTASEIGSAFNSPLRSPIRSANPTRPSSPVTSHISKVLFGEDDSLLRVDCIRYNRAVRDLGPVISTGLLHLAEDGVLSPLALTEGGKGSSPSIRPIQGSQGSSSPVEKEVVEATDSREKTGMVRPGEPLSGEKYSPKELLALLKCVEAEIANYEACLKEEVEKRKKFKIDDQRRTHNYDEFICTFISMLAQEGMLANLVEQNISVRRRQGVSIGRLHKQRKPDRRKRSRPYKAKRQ
Summary of the method: as §1

[4] = molecular target: EIF3F (UniProt O00303)
EIF3F, sequence (O00303 whole entry): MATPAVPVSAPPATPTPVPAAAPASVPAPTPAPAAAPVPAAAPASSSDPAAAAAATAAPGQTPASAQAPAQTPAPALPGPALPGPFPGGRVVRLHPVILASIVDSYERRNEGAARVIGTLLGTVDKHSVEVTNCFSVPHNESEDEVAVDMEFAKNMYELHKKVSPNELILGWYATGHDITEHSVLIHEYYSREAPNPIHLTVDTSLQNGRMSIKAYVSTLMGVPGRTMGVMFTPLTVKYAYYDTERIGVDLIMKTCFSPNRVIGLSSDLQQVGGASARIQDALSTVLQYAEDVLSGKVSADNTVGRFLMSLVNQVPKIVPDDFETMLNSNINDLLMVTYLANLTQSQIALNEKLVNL
Summary of the method: as §1

[5] = molecular target: EIF3H (UniProt O15372)
EIF3H, sequence (O15372 whole entry): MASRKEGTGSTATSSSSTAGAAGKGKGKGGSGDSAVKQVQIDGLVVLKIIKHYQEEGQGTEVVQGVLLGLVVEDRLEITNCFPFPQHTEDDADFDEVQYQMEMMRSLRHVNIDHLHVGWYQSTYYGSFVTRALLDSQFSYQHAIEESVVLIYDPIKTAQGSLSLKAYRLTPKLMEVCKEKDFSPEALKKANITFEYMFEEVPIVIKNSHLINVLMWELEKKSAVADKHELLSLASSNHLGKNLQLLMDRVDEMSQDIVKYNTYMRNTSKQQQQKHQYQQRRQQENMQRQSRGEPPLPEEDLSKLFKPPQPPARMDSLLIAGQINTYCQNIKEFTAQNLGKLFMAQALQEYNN
Summary of the method: as §1

[6] = molecular target: T3, FAM105A (UniProt Q9NUU6)
T3 sequence (whole entry): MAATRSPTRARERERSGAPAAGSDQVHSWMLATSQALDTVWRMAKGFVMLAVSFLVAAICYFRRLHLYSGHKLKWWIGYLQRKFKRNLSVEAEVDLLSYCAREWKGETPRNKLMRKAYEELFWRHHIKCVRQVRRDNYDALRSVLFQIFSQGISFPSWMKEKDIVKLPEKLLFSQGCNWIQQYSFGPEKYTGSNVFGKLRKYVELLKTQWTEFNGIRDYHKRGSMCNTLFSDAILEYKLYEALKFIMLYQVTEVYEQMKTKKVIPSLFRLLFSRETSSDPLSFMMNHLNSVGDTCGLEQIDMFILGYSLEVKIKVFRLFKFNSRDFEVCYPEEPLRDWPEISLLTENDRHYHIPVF
Summary of the method: as §1

[7] = molecular target: OTUB1 (UniProt Q96FW1)
OTUB1, sequence (Q96FW1 whole entry): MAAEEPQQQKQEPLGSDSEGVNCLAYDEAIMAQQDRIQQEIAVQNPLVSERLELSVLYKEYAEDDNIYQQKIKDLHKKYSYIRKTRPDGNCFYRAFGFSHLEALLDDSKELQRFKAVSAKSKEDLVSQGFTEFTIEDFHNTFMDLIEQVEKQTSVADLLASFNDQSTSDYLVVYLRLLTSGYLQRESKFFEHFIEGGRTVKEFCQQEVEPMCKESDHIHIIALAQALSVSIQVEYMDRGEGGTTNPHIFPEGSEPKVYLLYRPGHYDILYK
Summary of the method: as §1

[8] = molecular target: T4, OTUD4 (UniProt Q01804)
T4 sequence (whole entry): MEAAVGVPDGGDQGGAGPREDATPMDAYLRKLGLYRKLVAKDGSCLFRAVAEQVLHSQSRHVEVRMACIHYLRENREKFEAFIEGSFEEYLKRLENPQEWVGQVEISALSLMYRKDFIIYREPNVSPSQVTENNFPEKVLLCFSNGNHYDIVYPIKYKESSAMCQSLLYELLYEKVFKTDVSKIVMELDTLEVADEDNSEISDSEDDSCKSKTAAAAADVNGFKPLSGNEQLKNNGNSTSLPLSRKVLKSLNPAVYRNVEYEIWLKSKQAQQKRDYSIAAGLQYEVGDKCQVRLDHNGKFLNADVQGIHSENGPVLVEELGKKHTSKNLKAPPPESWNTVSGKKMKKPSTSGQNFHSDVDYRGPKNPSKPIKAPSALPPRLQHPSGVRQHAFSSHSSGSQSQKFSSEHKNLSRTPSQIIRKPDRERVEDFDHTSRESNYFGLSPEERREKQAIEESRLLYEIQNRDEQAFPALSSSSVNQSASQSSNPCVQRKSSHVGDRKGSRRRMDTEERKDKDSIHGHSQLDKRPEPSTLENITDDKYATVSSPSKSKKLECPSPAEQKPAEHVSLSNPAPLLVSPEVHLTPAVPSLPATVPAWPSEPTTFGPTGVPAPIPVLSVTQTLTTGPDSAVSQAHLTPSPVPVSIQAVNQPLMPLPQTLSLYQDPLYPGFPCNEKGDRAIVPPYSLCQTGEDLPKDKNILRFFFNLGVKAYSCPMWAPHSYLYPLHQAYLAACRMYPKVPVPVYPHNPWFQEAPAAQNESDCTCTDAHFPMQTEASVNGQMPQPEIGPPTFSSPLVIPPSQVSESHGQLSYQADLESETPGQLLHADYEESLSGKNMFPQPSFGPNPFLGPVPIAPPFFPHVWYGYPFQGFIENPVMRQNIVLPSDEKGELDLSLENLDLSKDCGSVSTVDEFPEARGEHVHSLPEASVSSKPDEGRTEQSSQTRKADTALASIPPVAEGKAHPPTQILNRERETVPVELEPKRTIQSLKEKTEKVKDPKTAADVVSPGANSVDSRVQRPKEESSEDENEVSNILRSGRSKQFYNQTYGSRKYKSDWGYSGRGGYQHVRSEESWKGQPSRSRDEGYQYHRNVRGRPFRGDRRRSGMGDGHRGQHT
Summary of the method: as §1

[9] = molecular target: T5, OTUD5 (UniProt Q96G74)
T5 sequence (whole entry): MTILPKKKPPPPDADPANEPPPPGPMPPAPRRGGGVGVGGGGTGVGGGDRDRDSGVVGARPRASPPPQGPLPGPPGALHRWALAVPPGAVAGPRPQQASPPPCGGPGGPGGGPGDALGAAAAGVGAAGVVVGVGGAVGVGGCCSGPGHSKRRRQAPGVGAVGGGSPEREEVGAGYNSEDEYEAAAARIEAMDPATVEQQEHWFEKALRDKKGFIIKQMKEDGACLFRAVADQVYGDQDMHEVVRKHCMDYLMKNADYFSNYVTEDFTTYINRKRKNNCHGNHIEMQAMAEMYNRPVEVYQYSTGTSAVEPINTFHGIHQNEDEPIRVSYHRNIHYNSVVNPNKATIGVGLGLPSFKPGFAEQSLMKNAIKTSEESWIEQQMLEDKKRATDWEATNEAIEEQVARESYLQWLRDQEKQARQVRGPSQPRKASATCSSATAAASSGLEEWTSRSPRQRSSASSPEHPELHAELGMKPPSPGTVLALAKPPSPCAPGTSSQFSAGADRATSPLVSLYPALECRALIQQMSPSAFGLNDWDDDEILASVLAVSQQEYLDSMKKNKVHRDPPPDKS
Summary of the method: as §1

Measured: log2 ratio of Biotin-Ahx-Ub-VS probe labelling

CN(C)C(=O)c1ccc(CNC(=O)CCl)cc1
active: [3] -2.84
inactive: [1] 0.104 | [2] -0.0706 | [4] 0.137 | [5] 0.092 | [6] 0.248 | [7] -0.0918 | [8] -0.365 | [9] -0.146
